# Experimental data from ChEMBL document CHEMBL3988442, “University of Dundee, Small-Polar-MMV Screening Library” (2021).
# About 1,000 (1.4%) of roughly 69,000 compounds showed an effect of 50% or more. For the sample, strong results were picked, then their nearest neighbours and some compounds at random.
# System: Leishmania donovani
# Experiment: Leishmania intramacrophage assay
# Type: functional, organism-based
# Design: scale not given: in the data most compounds retested in dose-response had high values
smiles,measurement,setting,value
CC1(C)CN(CC(F)(F)F)CCN1CC(N)=O,Percent Effect,"30.3 µM, […]",13.64%
Cc1ccc(OCCn2cnc3oc(C)c(C(=O)O)c3c2=O)cc1,Percent Effect,"30.3 µM, […]",-9.017%
Cc1noc(C(C)N2CCN(CCn3ccccc3=O)CC2)n1 (centres undefined),Percent Effect,"30.3 µM, […]",29.89%
CCCc1noc(C(C)N2CCN(CCn3ccccc3=O)CC2)n1 (centres undefined),Percent Effect,"30.3 µM, […]",52.92%
CC(c1nc(C2CC2)no1)N1CCN(CCn2ccccc2=O)CC1 (centres undefined),Percent Effect,"30.3 µM, […]",21.89%
Cc1nc2ccc(S(=O)(=O)Nc3c(C)nn(CC(=O)O)c3C)cc2s1,Percent Effect,"30.3 µM, […]",-9.195%
CCOC[C@@H]1CC[C@H]2[C@H](CCN2S(=O)(=O)c2ccc(F)cc2)O1,Percent Effect,"30.3 µM, […]",19.83%
CCCC(NC(=O)c1cc(C)n(C2CC2)c1C)c1nnn[nH]1 (centres undefined),Percent Effect,"30 µM, 30.03 µM",2.645%
CCOc1c(CNCCCn2ccnc2)cc(Cl)cc1OC.Cl.Cl,Percent Effect,"30.3 µM, […]",35.73%
CCOc1ccc(Cl)cc1CNCCCn1ccnc1,Percent Effect,"30 µM, 30.03 µM",1.663%
COc1ccc(Cl)cc1CNCCCn1ccnc1,Percent Effect,"30.3 µM, […]",3.119%
CCOc1c(Cl)cc(Cl)cc1CNCCCn1ccnc1,Percent Effect,"30.3 µM, […]",67.73%
CCn1nnc(NCc2cc(Cl)cc(Cl)c2OC)n1,Percent Effect,"30.3 µM, […]",-5.532%
Cc1cc(F)ccc1CN1CCC(O)(CN2CCCCC2)C1 (centres undefined),Percent Effect,"30 µM, 30.03 µM",37.89%
COc1ccc(CN2CCC(O)(CN3CCCCC3)C2)c(C)c1 (centres undefined),Percent Effect,"30.3 µM, […]",67.74%
Cc1cc(F)ccc1CN1CCCC(O)(CN2CCCC2)C1 (centres undefined),Percent Effect,"30.3 µM, […]",37.99%
CCOc1ccc(C(=O)CCC(=O)N(C)Cc2nc(C)c[nH]2)cc1C,Percent Effect,"30.3 µM, […]",-49.88%
CN1CCC(N(C)C[C@H]2CC[C@@H](Cc3ccc4occc4c3)O2)CC1,Percent Effect,"30.3 µM, […]",87.95%
CN1CCC(N(C)C[C@H]2CC[C@@H](Cc3ccc4c(cnn4C)c3)O2)CC1,Percent Effect,"30.3 µM, […]",38.58%
COc1ccc(C[C@@H]2CC[C@H](CN(C)C3CCN(C)CC3)O2)cc1,Percent Effect,"30.3 µM, […]",8.587%
CCN(C)C[C@H]1CC[C@@H](Cc2ccc3c(cnn3C)c2)O1,Percent Effect,"30.3 µM, […]",-0.9976%
CN1CCC(N(C)C[C@H]2CC[C@@H](Cc3cccc(CO)c3)O2)CC1,Percent Effect,"30.3 µM, […]",11.6%
CN1CCC(N(C)C[C@H]2CC[C@@H](Cc3cccc(O)c3)O2)CC1,Percent Effect,"30.3 µM, […]",81.26%
Cc1ccnn1CCC(=O)N1CCCC1c1cc2cccnc2[nH]1.Cl (centres undefined),Percent Effect,"30.3 µM, […]",-28.4%
COCCNC(=O)N1CCCCC1CNC(=O)Nc1ccccc1 (centres undefined),Percent Effect,"30.3 µM, […]",-22.22%
Cc1nc(CNC(=O)N(CCCO)C2CCc3ccccc32)oc1C (centres undefined),Percent Effect,"30.3 µM, […]",21.1%
CC(C)c1cc(C(=O)N2CC[C@@H](c3ccc4c(c3)OCO4)[C@H](O)C2)[nH]n1,Percent Effect,"30.3 µM, […]",26.43%
CCOCC1CN(Cc2cnn(C)c2)Cc2nn(C)cc21.O=C(O)C(F)(F)F (centres undefined),Percent Effect,"30 µM, 30.03 µM",-19.77%
Cc1nn(Cn2ccc(C(=O)N3CCCC3)n2)c(C)c1Cl,Percent Effect,"30.3 µM, […]",14.44%
Cc1nn(Cn2ccc(C(=O)N3CCC(C)CC3)n2)c(C)c1Cl,Percent Effect,"30.3 µM, […]",52.68%
Cc1nn(Cn2ccc(C(=O)N3CCCC(C)C3)n2)c(C)c1Cl (centres undefined),Percent Effect,"30.3 µM, […]",24.98%
Cc1cc(C(=O)NCc2cccnc2N2CCCC(O)C2)[nH]n1 (centres undefined),Percent Effect,"30.3 µM, […]",14.66%
CN(Cc1ccc(Br)c2cccnc12)S(C)(=O)=O,Percent Effect,"30.3 µM, […]",20.74%
O=C(NCCc1cccs1)NCC(O)c1cccc(F)c1 (centres undefined),Percent Effect,30 µM,0.0374%
Cc1nc(Cn2c3c(ccc2=O)CC(NC(N)=O)CC3)cs1 (centres undefined),Percent Effect,"30.3 µM, […]",52.43%
CCCC(=O)NC1CCc2c(ccc(=O)n2Cc2csc(C)n2)C1.O=C(O)C(F)(F)F (centres undefined),Percent Effect,"30.3 µM, […]",38.16%
Cc1nc(Cn2c3c(ccc2=O)CC(N)CC3)cs1 (centres undefined),Percent Effect,"30.3 µM, […]",24.76%
CCN1CC2(CC1=O)CN(Cc1ccncc1)CCN(C(=O)C(C)C)C2.O=C(O)C(F)(F)F.O=C(O)C(F)(F)F (centres undefined),Percent Effect,"30.3 µM, […]",17.44%
O=C(C[C@@H]1COC[C@H]2CN(C3CCCC3)C[C@@H]12)N1CCCCO1.O=C(O)C(F)(F)F,Percent Effect,"30.3 µM, […]",0.3497%
Cc1c[nH]c(CN(C)C(C(=O)O)c2c(F)cccc2OC(C)C)n1 (centres undefined),Percent Effect,"30.3 µM, […]",12.35%
CC(O)CN1CCC(CNCc2cccc(C(F)(F)F)c2)CC1 (centres undefined),Percent Effect,"30.3 µM, […]",35.92%
CC(O)CN1CCC(CNCc2cccc(Cl)c2)CC1 (centres undefined),Percent Effect,"30.3 µM, […]",14.58%
CC(O)CN1CCC(CNCc2cccc(OC(F)(F)F)c2)CC1 (centres undefined),Percent Effect,30 µM,66.17%
CC(O)CN1CCC(CNCc2cccc(C(N)=O)c2)CC1 (centres undefined),Percent Effect,"30 µM, 30.03 µM",24.83%
CC(O)CN1CCC(CNCc2ccccc2C(F)(F)F)CC1 (centres undefined),Percent Effect,30 µM,19.95%
CC(O)CN1CCC(CNCc2ccccc2OC(F)(F)F)CC1 (centres undefined),Percent Effect,"30 µM, 30.03 µM",31.23%
CC(O)CN1CCC(CNCc2ccc(OC(F)(F)F)cc2)CC1 (centres undefined),Percent Effect,30 µM,89.6%
CC(O)CN1CCC(CNCc2ccc(C#N)cc2)CC1 (centres undefined),Percent Effect,"30.3 µM, […]",-9.359%
CC(O)CN1CCC(CNCc2ccc(S(C)(=O)=O)cc2)CC1 (centres undefined),Percent Effect,"30 µM, 30.03 µM",29.6%
CC(O)CN1CCC(CNCc2cccc(OC(C)C)c2)CC1 (centres undefined),Percent Effect,"30 µM, 30.03 µM",57.47%
CC(O)CN1CCC(CNCc2cccc(Br)c2)CC1 (centres undefined),Percent Effect,"30 µM, 30.03 µM",61.22%
CC(O)CN1CCC(CNCc2cccc(C(=O)N(C)C)c2)CC1 (centres undefined),Percent Effect,"30.3 µM, […]",15.32%
COC(=O)c1cc(NCC(=O)NC(N)=O)cc(C(F)(F)F)c1,Percent Effect,"30.3 µM, […]",10.64%
C(=C\c1ccccc1)/CNCC1CCc2nncn2C1 (centres undefined),Percent Effect,"30.3 µM, […]",-5.474%
O=C(Nc1ccccc1F)NC1(CO)CCOCC1,Percent Effect,"30.3 µM, […]",37.09%
Cc1nc(CN2C[C@@H]3CN(C(=O)c4ccnnc4)C[C@@H]3C2=O)cs1.O=C(O)C(F)(F)F,Percent Effect,"30 µM, 30.03 µM",13.66%
CC(C)(C)n1ncc2c1CCCC2NCc1cccc2c1OCCO2 (centres undefined),Percent Effect,30 µM,39.91%
COc1c(CC2CC(C(=O)O)=NO2)c(Br)c2c(c1OC)OCO2 (centres undefined),Percent Effect,"30.3 µM, […]",9.318%
Cc1noc(CNC(=O)N2CCN(c3nc(C)c(C)s3)CC2)n1,Percent Effect,"30.3 µM, […]",0.7779%
O=C(CN1CCOC(Cn2cccn2)C1)NCc1ccco1 (centres undefined),Percent Effect,30 µM,30.39%
OC(CNC1CCOCC1)c1ccc(Cl)c(F)c1 (centres undefined),Percent Effect,"30.3 µM, […]",9.683%
CC(=O)N1CCCCC[C@@H]2[C@@H]1[C@H](c1cccc(F)c1)CN2C(=O)C1CC1,Percent Effect,"30.3 µM, […]",16.49%
Cc1nc[nH]c1-c1nccn1CCN1CCOC1=O,Percent Effect,"30.3 µM, […]",3.243%
CC(C)C(=O)NCCNC(=O)C(C)OCC(F)(F)F (centres undefined),Percent Effect,"30.3 µM, […]",28.18%
CC(C)COC(C)C(=O)NCCNC(=O)C(C)C (centres undefined),Percent Effect,"30.3 µM, […]",43.81%
CC(C)COC(C)C(=O)NCCNS(C)(=O)=O (centres undefined),Percent Effect,"30.3 µM, […]",50.97%
CCOC(C)C(=O)NCCNS(C)(=O)=O (centres undefined),Percent Effect,"30.3 µM, […]",50.09%
CC(CC(=O)NCCNS(C)(=O)=O)C1CCCCC1 (centres undefined),Percent Effect,"30.3 µM, […]",12.79%
CC(C)COC(C)C(=O)NCc1ccccc1 (centres undefined),Percent Effect,30 µM,13.02%
